Inconclusive results are not listed. Entries that show only a call come without a potency. More than one record can exist for a structure, and the calls need not agree. Active and inactive are the calls of the source. Calls come from the whole dose curve.
Test: p53 small molecule agonists, cell-based qHTS assay with human liver microsomes: qHTS cell viability counter screen (AID 1963579); note: nearly all actives have a fitted effect of over 45% in size
Settings: p53RE-bla HCT-116 viability, ATP luminescence, 16 h, HLM; series mostly up to 66 µM; activity change, negative = cytotoxicity: at the top concentration
Excerpt: National Center for Advancing Translational Sciences [NCATS]
Division of Preclinical Innovation [DPI]
U.S. Environmental Protection Agency [EPA]
National Institutes of Environmental Health Sciences [NIEHS]
National Toxicology Program [NTP]
U.S. Food and Drug Administration [FDA]
p53, a tumor suppressor protein, is activated following cellular insult, including DNA damage and other cellular stresses. The activation of p53 regulates cell fate by inducing DNA repair, cell cycle arrest, apoptosis, or cellular senescence. The activation of p53, therefore, is a good indicator of DNA damage and other cellular stresses. […] The activation of the reporter gene under culture conditions can be detected by fluorescence intensity. This cell line was used to screen the Tox21 10K compound library in the condition of presence of human liver microsomes and to identify agonists that activate the p53 signaling pathway after in vitro metabolic activation (Ooka et al., Archive of Toxicology 96:1975-1987, 2022).
Tox21 Assay Protocol Summary:
The p53RE-bla cells were dispensed at 4,000cells/3ul/well in 1536-well black-clear bottom plates. After the assay plates were incubated at 37 C, 5% CO2 incubator for 5 hours, 23 nL of compounds dissolved in DMSO, positive controls or DMSO only was transferred to the assay plate. Following compound addition, 3 uL of human liver microsomes (XenoTech, Kansas City, KS) at final concentration of 0.5 mg/mL and 1uL of B-Nicotinamide adenine dinucleotide 2'-phosphate (NADPH) at final concentration of 0.5 mg/mL were transferred to the assay plate. The plates were incubated at 37 C for 16 hours. 1 uL of LiveBLAzer detection mixture was added to each well and the plates were incubated at room temperature in the dark for 2 h. Fluorescence intensity at 460 and 530 nm emission and 405 nm excitation were measured by an Envision plate reader. For cell viability readout that measures cytotoxicity, 4 ul/well of CellTiter-Glo reagent was added into the assay plates using a Flying Reagent Dispenser. After 30 min incubation at room temperature, the luminescence intensity in the plates was measured using a ViewLux plate reader.
With `CN1CSC(=S)N(C)C1` the Potency was “inactive”.
In the case of `Cc1ccc(N)c(N)c1`, the Potency is reported as “inactive”.
For `CCCCCCCCCCCCCCCl`, the “activity change, negative = cytotoxicity” value was 6.32% (inactive).
With `C[C@@H]1O[C@@H](O[C@H]2C[C@@H](O)[C@]3(CO)[C@H]4[C@H](O)C[C@]5(C)[C@@H](C6=CC(=O)OC6)CC[C@]5(O)[C@@H]4CC[C@]3(O)C2)[C@H](O)[C@H](O)[C@H]1O` the Potency was 68.8 nM (active) and inactive.
In the case of `ClCOCCl`, the “activity change, negative = cytotoxicity” value is reported as -12.7% (inactive).
With `CC(C)CCON=O` the “activity change, negative = cytotoxicity” value was 1.69% (inactive).
With `O=C/C(Cl)=C(/Cl)C(=O)O` the Potency was “inactive”.
For `Cc1[nH]c(=O)n(C(C)(C)C)c(=O)c1Cl`, the Potency was “inactive”.
In the case of `Nc1ncn[nH]1`, the Potency is reported as “inactive”.
With `COC(=O)c1sccc1S(=O)(=O)NC(=O)Nc1nc(C)nc(OC)n1` the Potency was “inactive”.
For `COP(=O)(OC)C(O)C(Cl)(Cl)Cl` (stereo not given), the Potency was “inactive”.
With `C=CCc1ccc(OC)cc1` the Potency was “inactive”.
For `C1CN2CCC1CC2`, the “activity change, negative = cytotoxicity” value was 0.307% [at 30.3 µM] (inactive).
With `CCCOC(=O)c1ccccc1C(=O)OCCC` the Potency was “inactive”.
In the case of `CCCN(CCC)c1c([N+](=O)[O-])cc(C(C)C)cc1[N+](=O)[O-]`, the Potency is reported as “inactive”.
For `COc1cc(OC)nc(NC(=O)NS(=O)(=O)c2ncccc2C(=O)N(C)C)n1`, the “activity change, negative = cytotoxicity” value was 3.21% (inactive).
For `c1ccc(CN2CCNCC2)cc1`, the “activity change, negative = cytotoxicity” value was 15.8% [at 172 µM] (inactive).
For `C=CC(=O)NC(C)(C)CC(C)=O`, the “activity change, negative = cytotoxicity” value was 1% (inactive).
With `CCOC(=O)c1ccccc1N` the Potency was “inactive”.
With `O=C(Nc1ccc(Br)cc1)c1cc(Br)cc(Br)c1O` the Potency was “inactive”.
For `O=[N+]([O-])c1cccc(O)c1`, the “activity change, negative = cytotoxicity” value was -4.9% (inactive).
For `CC(C)=CC1C(C(=O)OCN2C(=O)C3=C(CCCC3)C2=O)C1(C)C` (stereo not given), the Potency was “inactive”.
In the case of `COP(=S)(OC)Oc1cc(Cl)c(Cl)cc1Cl`, the Potency is reported as “inactive”.
In the case of `C=CCCl`, the “activity change, negative = cytotoxicity” value is reported as -4.12% (inactive).
In the case of `CN(C)c1ccc(N=O)cc1`, the “activity change, negative = cytotoxicity” value is reported as -13.4% (inactive).
In the case of `CC(C)=CCN1CC[C@@]2(C)c3cc(O)ccc3C[C@@H]1[C@@H]2C`, the “activity change, negative = cytotoxicity” value is reported as -5.03% (inactive).
With `Clc1ccccc1Cl` the Potency was “inactive”.
In the case of `COc1ccccc1N`, the Potency is reported as “inactive”.
In the case of `CC(C)c1ccc(OP(=O)(Oc2ccc(C(C)C)cc2)Oc2ccc(C(C)C)cc2)cc1`, the Potency is reported as “inactive”.
For `CCC(C)(CC)c1cc(NC(=O)c2c(OC)cccc2OC)on1`, the Potency was “inactive”.
For `CN(C)N`, the “activity change, negative = cytotoxicity” value was 4.11% (inactive).
For `Cc1cccc(N)c1C`, the Potency was “inactive”.
For `OC[C@@H](O)[C@H]1O[C@@H]2O[C@H](C(Cl)(Cl)Cl)O[C@@H]2[C@H]1O`, the Potency was “inactive”.
In the case of `O=C(CCl)CCl`, the Potency is reported as “inactive”.
In the case of `C=CCBr`, the “activity change, negative = cytotoxicity” value is reported as 6.3% (inactive).
For `CN(N=O)c1ccccc1`, the Potency was “inactive”.
For `C[Si](Cn1cncn1)(c1ccc(F)cc1)c1ccc(F)cc1`, the Potency was “inactive”.
In the case of `Cc1ccccc1CCl`, the “activity change, negative = cytotoxicity” value is reported as 0.988% (inactive).
For `CN(N=O)C(N)=O`, the “activity change, negative = cytotoxicity” value was -27.2% (inactive).
In the case of `CCOP(OCC)OCC`, the Potency is reported as “inactive”.

Source: PubChem BioAssay (Tox21)
Potency is the fitted concentration of half-maximal effect.
